# In PubChem BioAssay (NCATS):
# Records with an inconclusive call do not appear. Where a call stands in place of a potency, no number is given. Activity calls are given as the source filed them. Unless noted, calls follow the shape of the dose curve; as a rule, active = well fitted curve in the direction sought with a large enough effect; inconclusive = small, poorly fitted or top-dose-only effect, or another doubt; inactive = no such curve, though single readings can be large; an effect the other way counts as inactive or inconclusive.
# Columns and labels:
# [1] = biological target: Alpha-galactosidase A (Homo sapiens) (UniProt P06280); experiment: Counterscreen for Glucocerebrosidase Inhibitors: qHTS Assay for Human alpha-Galactosidase at pH 4.5 (AID 992)
# Sequence of Alpha-galactosidase A (Homo sapiens) (P06280 whole entry, looked up): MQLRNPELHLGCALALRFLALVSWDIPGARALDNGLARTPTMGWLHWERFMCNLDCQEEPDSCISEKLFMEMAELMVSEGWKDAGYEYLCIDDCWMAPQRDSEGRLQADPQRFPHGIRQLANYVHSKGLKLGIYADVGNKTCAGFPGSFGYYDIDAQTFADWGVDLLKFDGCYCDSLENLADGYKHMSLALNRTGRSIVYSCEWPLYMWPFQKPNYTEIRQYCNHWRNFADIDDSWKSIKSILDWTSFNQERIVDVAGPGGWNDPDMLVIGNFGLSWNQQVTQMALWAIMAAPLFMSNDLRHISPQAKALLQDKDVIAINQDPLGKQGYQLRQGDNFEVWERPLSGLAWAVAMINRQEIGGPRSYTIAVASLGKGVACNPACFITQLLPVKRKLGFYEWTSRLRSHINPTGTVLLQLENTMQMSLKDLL
# Summary of the method: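 Citrate buffer pH 4.5, Tween-20 0.005%. Enzyme 2 nM, substrate 80 uM, 20 min RT. Stop pH 10. Fluorescence Ex 365/Em 440. AC50 by Hill fit.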
# [2] = biological target: alpha-glucosidase (Oryza sativa, rice) (UniProt Q653V4); experiment: Counterscreen for Glucocerebrosidase Inhibitors: qHTS Assay for Rice alpha-Glucosidase at pH 5.0 (AID 997)
# Summary of the method: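 Endpoint fluorogenic assay at pH 5.0: compounds (0.7 nM to 77 uM) titrated against 4 nM rice enzyme and 400 uM 4-MU-alpha-glucoside for 20 min at room temperature; NaOH/glycine stop, read ex 365/em 440 nm, Hill-fitted AC50.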
# [3] = Validation of Assay for Modulators of Lamin A Splicing (AID 1459; active = well fitted curve in the direction sought with a large enough effect in the signal ratio; the % refers to the signal ratio;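 also: cells exposed to compound for two days before reading; ratio rise marks activators and ratio drop marks inhibitors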)
# Summary of the method: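 Readout: ratio of GFP (500-530 nm) to RFP (575-640 nm) total object intensity by 488 nm laser-scanning cytometry after 48 hrs. Cells were HeLa S3 clones carrying lamin A-EGFP minigene plus DsRed2 viability reporter; vehicle 0.5% DMSO final.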
# [4] = Cell Viability - LYMP2-018 (AID 985); also: nearly all actives have a fitted effect of over 50% in size; also: potency is read from the fitted curve at half-maximal effect
# Summary of the method: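 In this qHTS viability assay, cells are treated for 24 hr and cellular ATP is quantified by luciferase-based luminescence, with tetraoctylammonium bromide as positive control.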
# [5] = Cell Viability - LYMP2-020 (AID 986);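 also: series mostly up to about 92 µM; cells exposed to compound for 24 h at 37 °C; nearly all actives have a fitted effect of over 55% in size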
# Summary of the method: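 Cells at 2500 per well receive a 24 hr compound exposure at 37 C. Viability is measured as ATP-dependent luciferase luminescence, with AC50 modeled from qHTS concentration-response curves.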
# [6] = Cell Viability - LYMP2-022 (AID 987); also: nearly all actives have a fitted effect of over 55% in size
# Summary of the method: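 In this qHTS cytotoxicity screen, compound titrations were incubated 24 hr at 37 C with human lymphoblastoid cells in complete medium. Luciferase-based ATP luminescence provided the viability signal.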
# [7] = Cell Viability - LYMP2-024 (AID 988); also: nearly all actives have a fitted effect of over 60% in size
# Summary of the method: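 Cells at 2500 per well received compound for 24 hr after a 5 hr settling period. Viability was scored by CellTiter-Glo luminescence, with AC50 from Hill fits.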
# [8] = Cell Viability - LYMP2-026 (AID 989);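 also: cells exposed to compound for 24 h at 37 °C; nearly all actives have a fitted effect of over 50% in size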
# Summary of the method: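 Acute toxicity screen in complete culture medium, with 24 hr compound exposure at 37 C. Viability read as cellular ATP via luciferase reaction, with tetraoctylammonium bromide (6.4pM to 92 uM) as positive control.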
# [9] = Cell Viability - LYMP1-002 - Assay at 24 hr (AID 993)
# Summary of the method: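 Viability was judged from intracellular ATP using a luciferase read-out, following a 24-hour compound incubation at 37 C of lymphoblastoid cells seeded at 2500 per well. Concentration-response data were fitted to the Hill equation for AC50.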
# [10] = Cell Viability - LYMP1-002 - Assay at 40 hr (AID 994); also: nearly all actives have a fitted effect of over 60% in size; also: potency is read from the fitted curve at half-maximal effect
# Summary of the method: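 Concentration-dependent ATP loss after 40 hr treatment at 37 C defined toxicity; AC50 values were obtained by fitting the standard Hill equation.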
compound,measurement,setting,value
COc1cc(C(=O)OCCCN2CCCN(CCCOC(=O)c3cc(OC)c(OC)c(OC)c3)CC2)cc(OC)c1OC,outcome,[1],inactive
same,outcome,[2],inactive
same,outcome,[3],inactive
O=C(O)CCCCCCCC(=O)O,outcome,[1],inactive
same,outcome,[2],inactive
same,outcome,[3],inactive
O=C(O)CP(=O)(O)O,outcome,[1],inactive
same,outcome,[2],inactive
same,outcome,[3],inactive
CCN(CC)CCOCCOC(=O)C1(c2ccccc2)CCCC1,outcome,[1],inactive
same,outcome,[2],inactive
same,outcome,[3],inactive
CC(=O)OC(C)C[N+](C)(C)C (centres undefined),outcome,[3],inactive
O=C(CCNNC(=O)c1ccncc1)NCc1ccccc1,outcome,[1],inactive
same,outcome,[2],inactive
same,outcome,[3],inactive
CCOC(=O)c1cnc2c(cnn2CC)c1NN=C(C)C,outcome,[1],inactive
same,outcome,[2],inactive
same,outcome,[3],inactive
CCn1nc(C(=O)O)c(=O)c2cc3c(cc21)OCO3,outcome,[1],inactive
same,outcome,[2],inactive
same,outcome,[3],inactive
CNCCC(Oc1ccccc1OC)c1ccccc1 (centres undefined),outcome,[3],inactive
CCN(CC)CC(=O)Nc1c(C)cccc1C,outcome,[1],inactive
same,outcome,[2],inactive
same,outcome,[3],inactive
COCCc1ccc(OCC(O)CNC(C)C)cc1 (centres undefined),outcome,[3],inactive
CC(C)COCC(CN(Cc1ccccc1)c1ccccc1)N1CCCC1 (centres undefined),outcome,[3],inactive
COCCOC(=O)C1=C(C)NC(C)=C(C(=O)OC(C)C)C1c1cccc([N+](=O)[O-])c1 (centres undefined),outcome,[3],inactive
CCOC(=O)C1=C(C)NC(C)=C(C(=O)OC)C1c1cccc([N+](=O)[O-])c1 (centres undefined),outcome,[3],inactive
CC1=C(C)C(=O)C(CCCCC#CCCCC#CCO)=C(C)C1=O,outcome,[1],inactive
same,outcome,[2],inactive
same,outcome,[3],inactive
CN(C(=O)CCCOc1ccc2[nH]c(=O)ccc2c1)C1CCCCC1,outcome,[1],inactive
same,outcome,[2],inactive
same,outcome,[3],inactive
CCCCNc1ccc(C(=O)OCCN(C)C)cc1,outcome,[1],inactive
same,outcome,[2],inactive
same,outcome,[3],inactive
COc1ccc(CCN(C)CCCC(C#N)(c2cc(OC)c(OC)c(OC)c2)C(C)C)cc1OC (centres undefined),outcome,[3],inactive
c1ccc2c(c1)CCCC2C1=NCCN1 (centres undefined),outcome,[3],inactive
CN/C(=C\[N+](=O)[O-])NCCSCc1ccc(CN(C)C)o1,outcome,[1],inactive
same,outcome,[2],inactive
same,outcome,[3],inactive
CCCCCN(CCCCC)C(=O)C(CCC(=O)O)NC(=O)c1ccc(Cl)c(Cl)c1 (centres undefined),outcome,[3],inactive
CCCCNC(=O)NS(=O)(=O)c1ccc(C)cc1,Potency,[4],inactive
same,Potency,[5],inactive
same,Potency,[6],inactive
same,Potency,[7],inactive
same,outcome,[8],inactive
same,outcome,[9],inactive
same,Potency,[10],inactive
same,outcome,[2],inactive
same,outcome,[3],inactive
Cc1nc2ccccn2c(=O)c1CCN1CCC(C(=O)c2ccc(F)cc2)CC1,outcome,[1],inactive
same,outcome,[2],inactive
same,outcome,[3],inactive
Cc1cc(C)c(/C=C2\C(=O)Nc3ccccc32)[nH]1,outcome,[3],inactive
CC(C(=O)O)c1ccc(CC2CCCC2=O)cc1 (centres undefined),outcome,[3],inactive
CC(C)NCC(O)c1cc(O)cc(O)c1 (centres undefined),outcome,[3],inactive
FC(F)(F)c1ccccc1-n1ccnc1,outcome,[1],inactive
same,outcome,[2],inactive
same,outcome,[3],inactive
COc1cc(Cc2cnc(N)nc2N)cc(OC)c1OC,Potency,[4],inactive
same,Potency,[5],inactive
same,Potency,[6],inactive
same,Potency,[7],inactive
same,outcome,[8],inactive
same,outcome,[1],inactive
same,outcome,[9],inactive
same,Potency,[10],inactive
same,outcome,[2],inactive
same,outcome,[3],inactive
CCCN1C[C@H](CSC)C[C@@H]2c3cccc4[nH]cc(c34)C[C@H]21,outcome,[3],inactive
NC(N)=NC(=O)Cc1c(Cl)cccc1Cl,outcome,[1],inactive
same,outcome,[2],inactive
same,outcome,[3],inactive
CC(N=C(NC#N)Nc1ccncc1)C(C)(C)C (centres undefined),outcome,[3],inactive
CCN(Cc1ccncc1)C(=O)C(CO)c1ccccc1 (centres undefined),outcome,[3],inactive
COC(=O)[C@H]1[C@H]2C[C@@H]3c4[nH]c5cc(OC)ccc5c4CCN3C[C@H]2C[C@@H](OC(=O)c2cc(OC)c(OC)c(OC)c2)[C@@H]1OC,Potency,[4],50.1 µM (active)
same,outcome,[1],inactive
same,Potency,[10],50.1 µM (active)
same,outcome,[2],inactive
same,outcome,[3],inactive
